# From the supplement of paper PMC6555819
# What was measured:
# Test in all cases: PBM binding z-score (relative to random genomic background probes); higher = stronger binding; sequences stand for … in GC…GCGATTGACAGCGTAGAATGAAGG
# [1] = test system: FXR:RXRa (NR concentration 270 nM, RXRa partner concentration 90 nM)
# In short: (§1)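 Custom Agilent 4×180K protein-binding microarrays carried double-stranded probes, each with a 34-nt variable region. These regions held direct-repeat seeds, single-nucleotide variants, half-site ablations and random human genomic background sequences. Ligand-free nuclear receptor dimers were incubated on the arrays for 1 h, antibodies against each partner (one per run) detected binding, and scanned fluorescence was regression-normalized. Binding z-scores take the random background probes as reference.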
# [2] = test system: LXRa:RXRa (NR concentration 270 nM, RXRa partner concentration 90 nM)
# In short: as §1
# [3] = test system: LXRa homodimer (NR concentration 270 nM)
# In short: as §1
# [4] = test system: LXRb:RXRa (NR concentration 270 nM, RXRa partner concentration 90 nM)
# In short: as §1
# [5] = test system: LXRb homodimer (NR concentration 270 nM)
# In short: as §1
# [6] = test system: PPARa:RXRa (NR concentration 270 nM, RXRa partner concentration 90 nM)
# In short: as §1
# [7] = test system: PPARg:RXRa (NR concentration 180 nM, RXRa partner concentration 90 nM)
# In short: as §1
# [8] = test system: PPARg:RXRa 270nM:90nM, anti-RXR (NR concentration 270 nM, RXRa partner concentration 90 nM)
# In short: as §1
# [9] = test system: PPARg:RXRa 30nM:10nM, anti-RXR (NR concentration 30 nM, RXRa partner concentration 10 nM)
# In short: as §1
# [10] = test system: PPARg:RXRa 90nM:30nM, anti-RXR (NR concentration 90 nM, RXRa partner concentration 30 nM)
# In short: as §1
Sequence,PBM binding z-score [1],PBM binding z-score [2],PBM binding z-score [3],PBM binding z-score [4],PBM binding z-score [5],PBM binding z-score [6],PBM binding z-score [7],PBM binding z-score [8],PBM binding z-score [9],PBM binding z-score [10]
TCTTGTAGATCCGCAGGTTAAGAAAGCTGGCCAA,0.144,0.322,-0.25,0.303,-0.333,0.634,-0.592,1.34,2.55,1.87
ATCTGTAGGTAAGACTCAGTTCAGTGAAGAACGC,0.0473,0.226,0.296,0.0254,-0.0598,0.0967,0.00745,0.0947,-0.305,-0.0173
CGTAGCAGGCCAATCTGGGTCACTCAAGGCTTGA,0.309,0.88,-0.711,0.262,-0.737,2.6,2.21,2.03,-0.188,1.08
CCTACTGGGCCAAGAAGGTCATTGATGCCGATAA,1.94,2.35,0.897,2.47,-0.675,3.5,2.17,2.94,0.664,1.87
ACTTACGGGTCAACGAGGTTGTAGCACGCGTATA,6.76,4.66,0.172,4,0.502,5.6,5.04,4.93,1.89,3.69
CCTATTAGTTGACCATAAGGGCAACAGAAGCTCG,0.832,0.536,0.381,0.601,0.473,0.814,0.639,0.432,0.111,0.284
AGGATGAGGTTACCAAAGATCAGGGAAACGCTTG,1.74,6.04,0.206,3.17,0.353,2.93,1.55,1.76,0.744,1.12
GTACCAAGGTGAATAGGTCTTTGATGAGTAGGCG,0.444,0.341,-0.168,0.148,-0.363,1.23,0.96,1.11,0.335,0.823
TCATATAGGTAAATGCTATGTGAAAGTCCGATCT,0.801,0.648,0.000605,0.522,-0.0167,1.13,1,2.16,3.62,3.03
TCGAGTAGGTTAGGGGCATTAAGAATGGCGTCGA,0.466,0.479,-0.184,0.739,-0.27,1.34,1.07,2.13,1.32,1.98
TCGTATAGGTAAACAGGTGAAAGTCCGTAAGTTA,1.19,0.963,0.191,0.852,0.0957,1.95,1.46,2.64,2.92,2.76
CGTCCAAGGTCAAAGGTCAGTGTAGAGATGACGG,8.42,7.04,3.99,6.49,1.91,7.25,10.7,9.05,7.79,9.69
AACACAGGGTCACTAGGCCAGAGTAGGTACGAAT,6.27,4.48,0.354,3.63,0.661,5.75,7.72,6.51,2.84,5.42
TGTCAAAGTTCAAAGGTACCGTAAGTATCCACAC,6.69,6.28,4.68,4.31,1.83,5.79,7.97,7.18,4.9,6.89
ACTAGCAGGCCCAGGGTCACTCAAGATTAGTCCG,1.28,1.58,-0.164,1.69,-0.913,2.27,1.36,2.3,0.49,1.68
CCGACTGGGTCAGAAAGGTTACCATACCATCCGG,1.8,1.62,-0.0382,1.61,-0.767,3.21,3.13,3.2,0.873,2.2
CGAACTAGGTAATTGACAGGACAGTGAATAGTAA,-0.398,-0.336,0.0257,-0.434,-0.603,0.979,1.09,0.555,0.0511,0.213
AGAATGAGGTTACCAAGGATCAGGGAAACGCTTG,1.77,4.49,-0.144,2.06,-0.102,3.69,2.58,2.47,1.09,1.97
CCTGCTACGTCATGGTCAGCTAATCTACAGTATG,-0.508,-0.217,-0.512,-0.505,-0.327,-0.4,0.216,-0.67,-0.17,-0.333
GATACAGGGTCAGCTAGAGGCAAGAGTATGGAAA,4.32,2.35,-0.297,2.33,-0.0863,4.69,3.78,3.19,0.625,1.71
GGAACGAGGGCAAGTTCATAGCAGAGTTTGATGG,2.59,1.97,0.721,1.46,-0.0122,2.95,2.11,2.35,0.471,1.57
CAGCCGAGGTCAGGGCCAGTATAGGAGGAACGTT,6.57,3.98,-0.152,3.28,-0.519,5.6,5.04,4.49,1.2,3.28
ATAAGTAGGTTAAGGGTCATTCAGGTTGGTTCGC,4.91,4.67,3.52,4.65,2.15,6.55,12,9.92,10.7,11.2
TCATATCGGTAAATGCTAGGTGAAAGTCCGATCT,0.228,0.361,0.17,0.39,0.0158,0.778,0.243,2.06,3.69,2.84
TAGCCTAGGTCATTCGGGGGCCAGTATAGAAAGC,5.41,4.7,1.38,5.3,9.24,4.26,3.69,4.12,1.38,3.17

Sequence,PBM binding z-score [1],PBM binding z-score [2],PBM binding z-score [3],PBM binding z-score [4],PBM binding z-score [5],PBM binding z-score [6],PBM binding z-score [7],PBM binding z-score [8],PBM binding z-score [9],PBM binding z-score [10]
TCATATAGATAAATGCTAGGTGAAAGTCCGATCT,0.784,0.813,0.103,0.591,-0.152,0.912,0.876,2.09,3.93,3.03
TCTAGCAGGCCTGAGGGTCACTCAAGAGGTACGG,1.03,1.18,-0.547,1.32,-1.24,2.38,0.588,1.57,1.62,1.44
ATCTCTAGGTAAAATTCAGTGAAAGATCGATAGA,0.583,0.493,0.422,0.121,0.916,0.171,0.606,0.699,0.552,0.917
ATCTCTAGGTAAACATAGTTCAGTGAATGCAAAT,0.367,4.22,0.983,1.07,0.728,0.819,1.12,1.07,0.499,0.945
CGTCAAAGTTCATCTAAGGTAACGTAAAGCACGC,6.89,6.38,4.65,4.03,2.11,4.73,4.57,5.27,2.69,4.22
TTTTGTAGATCAATAGAGGTTAAGAAAGTGCGCT,0.883,3.94,1.12,1.9,0.26,2.02,0.38,1.37,1.13,1.41
TATACAGGGTCAAAGGCCAGAGTTCGAATGTCGA,7.08,6.38,3.94,4.81,2.5,6.15,8.48,7.27,5.54,7.17
CGTTCAAGGTCAATGCTAGGTCAGTGAAAGCATT,7.47,5.78,2.89,4.36,1.24,5.27,4.81,5.15,1.88,3.91
GGAAGGAGGGCAAGTTGATAGCAGAGTTTGATGG,1.04,0.798,0.562,1.5,1.47,1.92,1.2,1.53,0.406,0.957
CCGACTGGGGCATAAGGTTACGATAAGCCAGCCC,0.452,0.99,-0.328,0.815,-1.42,2.41,2.58,3.55,1.47,3.22
ATATGTAGGTTATCGTGTCATTCAGTTTGCGCAT,0.97,1.3,0.641,1.5,0.855,3.55,5.76,5.11,2.48,4.38
TATACAGGGTCAAAGGCCAGATTACGAATGTCGA,7.37,6.22,2.78,4.95,2.24,6.15,8,7.46,5.15,7.09
CCTAGCAGGCAAGGGTCACTCAAGCATTTCGCTT,2.9,2.67,-0.242,2.45,-0.627,3.8,1.77,3.27,0.737,2.48
GGAACGAAGGCAAAGTTGATAGCATCTGTCGACG,-0.685,-0.726,-0.64,-0.769,-1.04,1.16,2.69,4.58,2.36,4.01
CCAGACAGCTGAGAAGGTAACTCAGCCTCGATTA,-0.225,-0.563,-0.25,-0.499,-0.831,-0.574,-0.129,-0.555,-0.623,-0.881
CCACGGAGGACAACAGGAGGTCAGAGCTGCCAGA,1.09,2.38,2.44,1.7,-0.198,2.21,0.672,0.164,-0.705,-0.441
CCTTACGGGTCACGAGGCTATAGCACGACGAGCG,6.52,3.97,0.0117,3.26,-0.222,5.83,6.52,5.91,2.64,4.4
CGTCAAAGTTCAACTAAGGTAACGGAAAGCACGC,6.73,6.18,3.33,4.2,2.03,5.27,4.86,5.75,1.99,4.58
GCAGACACGTGAAACGCAGGTAACTCAGGGTGGC,-0.868,-0.737,-0.81,-0.691,-1.29,-0.718,0.584,-0.446,-0.559,-0.87
CCTACTGGGCCAAAAAGGTCTTTGATGCCGATAA,-0.753,-0.556,-0.512,-0.343,-1.15,0.669,0.196,1.01,-0.425,0.203
TTACCAATGTGAGCTGAGGTCGTTGATCCAACTC,0.612,0.222,-0.15,0.408,-0.727,0.851,-0.119,0.638,0.496,0.42
CCTACTGGGCCATTCAGATGTCATTGATCATATG,-0.368,-0.638,-0.391,-0.292,-0.418,0.25,0.6,0.494,0.00113,0.0703
TCTTGTAGATCAAGCAGGTTAACAAAGCCTGAGT,0.489,0.545,0.00608,0.81,-0.426,0.99,-0.0763,1.23,2.44,2.04
GGAACGAGGGCATGCGAGTTGATAGCATGGCGAT,0.758,0.468,-0.615,-0.143,-1.37,1.35,0.979,0.516,-0.248,0.117
